Measured values taken from PubChem BioAssay (EPA / NIEHS).
The source made the active and inactive calls. The calls were made as follows: active = hit-call score of the fitted dose curve at least 0.9, where 1 is the maximum; inactive = score below 0.9.

Tests used:
[1] = read-out: Monokine induced gamma interferon (MIG), CXCL9 (gene 4283); assay: BSK_hDFCGF_MIG: BioMAP Diversity Plus: hDFCGF Assay for Monokine induced gamma interferon (MIG) Biomarker Activity (AID 2283063); settings: primary human foreskin fibroblasts; actives raise or lower the signal
Procedure, shortened: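 ELISA read-out of MIG from primary human dermal fibroblasts 24 h post-dosing. Gain or loss of signal fitted bidirectionally, DMSO as baseline.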

[2] = read-out: Matrix Metallopeptidase 1 (MMP1), MMP1 (gene 4312); assay: BSK_hDFCGF_MMP1: BioMAP Diversity Plus: hDFCGF Assay for Matrix Metallopeptidase 1 (MMP1) Biomarker Activity (AID 2283064); settings: primary human foreskin fibroblasts; actives raise or lower the signal
Procedure, shortened: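 Primary human foreskin fibroblasts in the hDFCGF system were dosed with test chemical, and MMP1 was measured by ELISA 24 h later. Values come from bidirectional curve fitting against the DMSO baseline.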

[3] = read-out: Vascular cell adhesion molecule 1 (VCAM1), VCAM1 (gene 7412); assay: BSK_hDFCGF_VCAM1: BioMAP Diversity Plus: hDFCGF Assay for Vascular cell adhesion molecule 1 (VCAM1) Biomarker Activity (AID 2283065); settings: primary human foreskin fibroblasts; actives raise or lower the signal
Procedure, shortened: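 Primary human foreskin fibroblasts (hDFCGF system) were dosed with chemical and VCAM-1 was measured by ELISA 24 h later. Bidirectional curve fitting used DMSO as negative control and activity baseline.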

[4] = read-out: Intercellular Adhesion Molecule 1 (ICAM1), ICAM1 (gene 3383); assay: BSK_KF3CT_ICAM1: BioMAP Diversity Plus: KF3CT Assay for Intercellular Adhesion Molecule 1 (ICAM1) Biomarker Activity (AID 2283067); settings: primary human keratinocytes with fibroblasts; actives raise or lower the signal
Procedure, shortened: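 Human keratinocyte plus foreskin fibroblast primary co-culture was exposed to chemical for 24 h. ICAM-1 was then quantified by ELISA, and the data were fit bidirectionally against DMSO as the negative control and baseline.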

[5] = read-out: Interferon-gamma inducible Protein 10 (IP10), CXCL10 (gene 3627); assay: BSK_KF3CT_IP10: BioMAP Diversity Plus: KF3CT Assay for Interferon-gamma inducible Protein 10 (IP10) Biomarker Activity (AID 2283068); settings: primary human keratinocytes with fibroblasts; actives raise or lower the signal
Procedure, shortened: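 In a primary skin co-culture of keratinocytes and fibroblasts, IP-10 is quantified by ELISA at 24 h after dosing. SRB staining of parallel wells monitors overt toxicity. Curves are fitted both directions against DMSO.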

[6] = BSK_KF3CT_SRB: Viability Assessment in the BioMAP Diversity Plus: KF3CT Assay (AID 2283069); settings: primary human keratinocytes with fibroblasts;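 also: total protein by sulforhodamine B staining as a cytotoxicity measure; read 24 h after compound addition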
Procedure, shortened: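 Human primary keratinocyte plus foreskin fibroblast co-culture exposed to chemicals for 24 h. Total protein measured by 0.1% sulforhodamine B staining after 10% TCA fixation, read at 560 nm; bidirectional fitting versus DMSO baseline.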

[7] = read-out: TIMP metallopeptidase inhibitor 2 (TIMP2), TIMP2 (gene 7077); assay: BSK_KF3CT_TIMP2: BioMAP Diversity Plus: KF3CT Assay for TIMP metallopeptidase inhibitor 2 (TIMP2) Biomarker Activity (AID 2283071); settings: primary human keratinocytes with fibroblasts; actives raise or lower the signal
Procedure, shortened: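 Co-culture of human primary keratinocytes and foreskin fibroblasts, measured 24 h after chemical dosing. TIMP-2 quantified by ELISA and fitted in both directions relative to DMSO. Cytotoxicity checked in parallel cultures by SRB total-protein staining.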

[8] = read-out: Transforming growth factor beta 1 (TGFb1), TGFB1 (gene 7040); assay: BSK_KF3CT_TGFb1: BioMAP Diversity Plus: KF3CT Assay for Transforming growth factor beta 1 (TGFb1) Biomarker Activity (AID 2283072); settings: primary human keratinocytes with fibroblasts; actives raise or lower the signal
Procedure, shortened: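 Human keratinocyte/foreskin fibroblast co-culture; TGF-b1 measured by ELISA 24 h after dosing, fitted bidirectionally versus DMSO. Cytotoxicity checked in parallel cultures by total protein (SRB staining, 560 nm).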

[9] = read-out: C-C motif chemokine 2 (Homo sapiens) (UniProt P13500); assay: BSK_KF3CT_MCP1: BioMAP Diversity Plus: KF3CT Assay for Monocyte Chemoattractant Protein 1 (MCP1/CCL2) Biomarker Activity (AID 2283073); settings: primary human keratinocytes with fibroblasts; actives raise or lower the signal
Procedure, shortened: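 Human keratinocyte plus foreskin fibroblast primary co-culture exposed to chemical for 24 h. MCP-1 levels measured by ELISA. Bidirectional curve fitting relative to DMSO negative control as baseline.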

[10] = read-out: Matrix Metallopeptidase 9 (MMP9), MMP9 (gene 4318); assay: BSK_KF3CT_MMP9: BioMAP Diversity Plus: KF3CT Assay for Matrix Metallopeptidase 9 (MMP9) Biomarker Activity (AID 2283074); settings: primary human keratinocytes with fibroblasts; actives raise or lower the signal
Procedure, shortened: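 Keratinocyte plus foreskin fibroblast human primary skin co-culture was dosed with chemical and MMP-9 was quantified by ELISA 24 h later. Bidirectional curve fitting used DMSO as negative control and activity baseline.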

[11] = read-out: urokinase plasminogen activator (uPA), PLAU (gene 5328); assay: BSK_KF3CT_uPA: BioMAP Diversity Plus: KF3CT Assay for urokinase plasminogen activator (uPA) Biomarker Activity (AID 2283075); settings: primary human keratinocytes with fibroblasts; actives raise or lower the signal
Procedure, shortened: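 Human keratinocyte plus foreskin fibroblast primary co-culture exposed to chemical for 24 h. uPA levels were quantified by ELISA, and activity was fitted bidirectionally against a DMSO negative-control baseline.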

CD40, CD40 (gene 958) = assay: BSK_LPS_CD40: BioMAP Diversity Plus: LPS Assay for CD40 Biomarker Activity (AID 2283076); settings: primary human HUVEC with PBMC; actives raise or lower the signal
Procedure, shortened: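 Primary human umbilical vein endothelial cells co-cultured with peripheral blood mononuclear cells, LPS-stimulated, were dosed with chemical and read 24 h later. CD40 levels were measured by ELISA and fitted bidirectionally against DMSO as negative control and baseline.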

[12] = read-out: E-selectin (Homo sapiens) (UniProt P16581); assay: BSK_LPS_Eselectin: BioMAP Diversity Plus: LPS Assay for Eselectin Biomarker Activity (AID 2283077); settings: primary human HUVEC with PBMC; actives raise or lower the signal
Procedure, shortened: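 Human umbilical vein endothelial cells co-cultured with peripheral blood mononuclear cells under LPS stimulation; E-selectin measured by ELISA 24 h after chemical dosing. Activity fitted bidirectionally against DMSO as negative control and baseline.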

[13] = read-out: Interleukin-8 (IL8), CXCL8 (gene 3576); assay: BSK_LPS_IL8: BioMAP Diversity Plus: LPS Assay for Interleukin-8 (IL8) Biomarker Activity (AID 2283078); settings: primary human HUVEC with PBMC; actives raise or lower the signal
Procedure, shortened: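 Human umbilical vein endothelial cells co-cultured with PBMC were stimulated with LPS; IL-8 levels were measured by ELISA 24 h after chemical dosing. Activity was fitted bidirectionally against DMSO as negative control and baseline.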

[14] = BSK_LPS_SRB: Viability Assessment in the BioMAP Diversity Plus: LPS Assay (AID 2283079); settings: primary human HUVEC with PBMC;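 also: total protein by sulforhodamine B absorbance as a cytotoxicity measure; measured one day after compound addition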
Procedure, shortened: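 Human umbilical vein endothelial cells co-cultured with PBMC (LPS system) were dosed for 24 h. Total protein was stained with 0.1% sulforhodamine B after 10% TCA fixation, read at 560 nm, and fitted bidirectionally against DMSO baseline.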

[15] = read-out: Interleukin-1 alpha (IL1a), IL1A (gene 3552); assay: BSK_LPS_IL1a: BioMAP Diversity Plus: LPS Assay for Interleukin-1 alpha (IL1a) Biomarker Activity (AID 2283080); settings: primary human HUVEC with PBMC; actives raise or lower the signal
Procedure, shortened: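 Human umbilical vein endothelial cells co-cultured with peripheral blood mononuclear cells were LPS-stimulated and exposed to test chemicals for 24 h. IL-1 alpha was quantified by ELISA, with bidirectional curve fitting against DMSO as the negative control and baseline.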

[16] = BSK_LPS_PGE2: BioMAP Diversity Plus: LPS Assay for Prostaglandin E2 (PGE2) Biomarker Activity (AID 2283082); settings: primary human HUVEC with PBMC; actives raise or lower the signal
Procedure, shortened: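 HUVEC plus human PBMC co-culture stimulated with LPS; secreted PGE2 quantified by ELISA 24 h after chemical dosing. Activity fitted bidirectionally against DMSO baseline; parallel SRB staining (0.1% SRB after 10% TCA fixation, 560 nm) flags overt cytotoxicity.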

[17] = read-out: Monocyte Chemoattractant Protein-1 (MCP1), CCL2 (gene 6347); assay: BSK_LPS_MCP1: BioMAP Diversity Plus: LPS Assay for Monocyte Chemoattractant Protein-1 (MCP1) Biomarker Activity (AID 2283081); settings: primary human HUVEC with PBMC; actives raise or lower the signal
Procedure, shortened: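 HUVEC plus PBMC co-culture (human primary cells, LPS system) exposed to test chemical for 24 h; MCP-1 measured by ELISA. Bidirectional curve fitting against DMSO baseline; parallel SRB total-protein staining flags overt cytotoxicity.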

[18] = read-out: Plasminogen activator inhibitor-1 (PAI1), SERPINE1 (gene 5054); assay: BSK_hDFCGF_PAI1: BioMAP Diversity Plus: hDFCGF Assay for Plasminogen activator inhibitor-1 (PAI1) Biomarker Activity (AID 2283066); settings: primary human foreskin fibroblasts; actives raise or lower the signal
Procedure, shortened: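 Human foreskin fibroblast primary cells, 24 h chemical exposure; PAI-1 measured by ELISA. Bidirectional fitting relative to DMSO; parallel cultures stained with SRB for total protein to flag overt cytotoxicity.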

[19] = read-out: Interleukin-1 alpha (IL1a), IL1A (gene 3552); assay: BSK_KF3CT_IL1a: BioMAP Diversity Plus: KF3CT Assay for Interleukin-1 alpha (IL1a) Biomarker Activity (AID 2283070); settings: primary human keratinocytes with fibroblasts; actives raise or lower the signal
Procedure, shortened: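 Human keratinocyte plus foreskin fibroblast primary co-culture, sampled 24 h after chemical dosing. IL-1a measured by ELISA; responses fitted bidirectionally against DMSO baseline (negative control), so gain or loss of signal both count.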

Measured: outcome

E-selectin (Homo sapiens), sequence (P16581 whole entry, looked up): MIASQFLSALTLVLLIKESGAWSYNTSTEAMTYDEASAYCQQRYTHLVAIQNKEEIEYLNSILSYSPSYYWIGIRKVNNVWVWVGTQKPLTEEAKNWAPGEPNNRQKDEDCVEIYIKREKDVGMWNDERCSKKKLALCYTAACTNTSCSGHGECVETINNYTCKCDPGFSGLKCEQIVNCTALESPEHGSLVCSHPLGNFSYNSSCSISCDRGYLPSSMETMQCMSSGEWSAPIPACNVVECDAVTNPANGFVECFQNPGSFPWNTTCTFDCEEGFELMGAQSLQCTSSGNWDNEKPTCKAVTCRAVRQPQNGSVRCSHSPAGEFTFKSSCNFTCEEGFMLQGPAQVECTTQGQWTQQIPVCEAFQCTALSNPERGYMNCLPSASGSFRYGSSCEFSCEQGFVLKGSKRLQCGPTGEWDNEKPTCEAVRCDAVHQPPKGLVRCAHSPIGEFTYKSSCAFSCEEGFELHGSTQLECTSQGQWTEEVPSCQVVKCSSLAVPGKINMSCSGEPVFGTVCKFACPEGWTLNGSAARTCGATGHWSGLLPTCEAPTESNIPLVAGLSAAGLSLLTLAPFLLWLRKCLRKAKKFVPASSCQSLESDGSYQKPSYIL

CC(=O)OC[C@H]1O[C@@](COC(C)=O)(O[C@H]2O[C@H](COC(C)=O)[C@@H](OC(C)=O)[C@H](OC(C)=O)[C@H]2OC(C)=O)[C@@H](OC(C)=O)[C@@H]1OC(C)=O
not listed: [17] | [18] | [19]
inactive: all other assays above

CC(C)CC(C)(O)C#CC(C)(O)CC(C)C (configuration not stated)
not listed: [9] | [18] | [19]
inactive: all other assays above

CC[C@H]1OC(=O)[C@H](C)[C@@H](O[C@H]2C[C@@](C)(OC)[C@@H](O)[C@H](C)O2)[C@H](C)[C@@H](O[C@@H]2O[C@H](C)C[C@H](N(C)C)[C@H]2O)[C@](C)(O)C[C@@H](C)C(=O)[C@H](C)[C@@H](O)[C@]1(C)O
not listed: [2] | [12]
inactive: all other assays above
